Laboratory results taken from PubChem BioAssay (NCATS).
Values joined by “and” are separate entries in the source; they are usually repeats but may differ in a detail not shown here. Equal values may be shown once. Inconclusive results are not listed. A structure can be active in one record and inactive in another. Active and inactive are the calls of the source. Calls follow the shape of the dose curve; as a rule, active = well fitted curve in the direction sought with a large enough effect; inconclusive = small, poorly fitted or top-dose-only effect, or another doubt; inactive = no such curve, though single readings can be large; an effect the other way counts as inactive or inconclusive.

Assays:
[1] = BET inhibitor-based combinations targeting novel dependencies in MECOM-rearranged (r) AML: SET-2 cell line (AID 2202231); settings: SET-2 AML cells viability, CellTiter-Glo luminescence, 48 h; viability: stronger effect = lower value, concentration not given here; also: nearly all actives have a fitted effect of over 35% in size;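 as to viability: plate controls were DMSO treated cells for no effect and wells without cells for full effect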
Method in brief: (§1)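 Cells were plated at 500 per well and exposed to an 11-point dose series of each drug for 48 hr. Viability was measured by CellTiter-Glo luminescence, normalized to DMSO and empty-well controls, and summarized as AUC and per-cell-line Z-AUC.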

[2] = BET inhibitor-based combinations targeting novel dependencies in MECOM-rearranged (r) AML: OCI-AML3 cell line (AID 2202232); settings: Potency: OCI-AML3 viability; also: nearly all actives have a fitted effect of over 35% in size
Method in brief: as §1

[3] = BET inhibitor-based combinations targeting novel dependencies in MECOM-rearranged (r) AML: MV-4-11 cell line (AID 2202233); also: nearly all actives have a fitted effect of over 45% in size
Method in brief: (§2)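 Activity is given as area under the curve and as Z-AUC, mean-centred within each cell line. It comes from 11-point dose curves normalized to DMSO and empty wells. CellTiter-Glo luminescence was read after 48 hr drug exposure of 500 cells/well.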

[4] = BET inhibitor-based combinations targeting novel dependencies in MECOM-rearranged (r) AML: HNT-34 cell line (AID 2202234); also: nearly all actives have a fitted effect of over 35% in size
Method in brief: as §2

[5] = BET inhibitor-based combinations targeting novel dependencies in MECOM-rearranged (r) AML: UCSD-AML1 cell line (AID 2202235); also: nearly all actives have a fitted effect of over 40% in size
Method in brief: as §2

[6] = BET inhibitor-based combinations targeting novel dependencies in MECOM-rearranged (r) AML: AML-191 cell line (AID 2202236; also: nearly all actives have a fitted effect of over 35% in size)
Method in brief: as §1

[7] = BET inhibitor-based combinations targeting novel dependencies in MECOM-rearranged (r) AML: AML-194 cell line (AID 2202237; also: nearly all actives have a fitted effect of over 40% in size)
Method in brief: as §1
Potency is read from the fitted curve at half-maximal effect.

SMILES | viability [1] | Potency [2] | Potency [3] | Potency [4] | Potency [5] | Potency [6] | Potency [7] | Potency [1]
Cc1ccc(NS(=O)(=O)c2ccc3c(c2)C2C=CCC2C(c2ccc(C(=O)O)cc2)N3)cc1C (centres undefined) | 109% (inactive) | inactive | inactive | inactive | inactive | inactive | inactive | 
C/C=C1\NC(=O)[C@H]2CSSCC/C=C\[C@H](CC(=O)N[C@H](C(C)C)C(=O)N2)OC(=O)[C@H](C(C)C)NC1=O |  | 0.0105 µM (active) | 0.0118 µM (active) | 0.0083 µM (active) | 10.5 nM (active) | 0.0148 µM (active) | 0.0235 µM (active) | 0.0295 µM (active)
COc1cc([C@@H]2c3cc4c(cc3[C@@H](O[C@@H]3O[C@@H]5CO[C@@H](C)O[C@@H]5[C@H](O)[C@@H]3O)[C@H]3COC(=O)[C@H]23)OCO4)cc(OC)c1O |  | 0.934 µM (active) | 0.166 µM (active) | 1.48 µM (active) | 833 nM (active) | 1.32 µM (active) | 2.09 µM (active) | 5.25 µM (active)
C[C@@H](OC[C@@]1(c2ccccc2)CC[C@]2(CCC(=O)N2)CN1)c1cc(C(F)(F)F)cc(C(F)(F)F)c1 |  | 18.6 µM (active) | 20.9 µM (active) | 18.6 µM (active) | 23500 nM (active) | 18.6 µM (active) | 26.3 µM (active) | 20.9 µM (active)
CNCCCOc1cc(F)c(-c2c(Cl)nc3ncnn3c2N[C@@H](C)C(F)(F)F)c(F)c1 |  | 0.0833 µM (active) | 0.0934 µM (active) | 0.0742 µM (active) | 118 nM (active) | 0.0934 µM (active) | 0.105 µM (active) | 0.148 µM (active)
C=C[C@H]1CN2CCC1C[C@@H]2C(O)c1ccnc2ccc(OC)cc12 (some centres undefined) | 103% (inactive) | inactive | 18.6 µM (active) | inactive | inactive | inactive | inactive | 
Cn1c(NCCN(CCO)CCCc2ccc([N+](=O)[O-])cc2)cc(=O)n(C)c1=O | 114% (inactive) | inactive | inactive | inactive | inactive | inactive | inactive | 
CCS(=O)(=O)Nc1ccc2[nH]c(O)c(C(=Nc3ccc(CN4CCCCC4)cc3)c3ccccc3)c2c1 |  | 0.235 µM (active) | 0.0295 µM (active) | 0.148 µM (active) | 833 nM (active) | 0.0661 µM (active) | 0.0934 µM (active) | 2.63 µM (active)
CC(C)(C)C(=O)OCOP(=O)(COCCn1cnc2c(N)ncnc21)OCOC(=O)C(C)(C)C |  | 0.525 µM (active) | 0.209 µM (active) | 2.63 µM (active) | 1860 nM (active) | 1.66 µM (active) | 2.95 µM (active) | 4.68 µM (active)
CC[C@@]1(O)C(=O)OCc2c1cc1n(c2=O)Cc2c-1nc1ccccc1c2CCNC(C)C |  | 0.0047 µM (active) | 0.0042 µM (active) | 0.0037 µM (active) | 7.4 nM (active) | 0.0118 µM (active) | 0.0132 µM (active) | 0.0166 µM (active)
CCC[C@@H]1C[C@@H](C(=O)N[C@@H]([C@H]2O[C@H](SC)[C@H](O)[C@@H](O)[C@H]2O)[C@H](C)Cl)N(C)C1 | 110% (inactive) | inactive | inactive | inactive | inactive | inactive | inactive | 
COc1cc2c(Oc3ccc4[nH]c(C)cc4c3F)ccnc2cc1OCC1(N)CC1 |  | 7.42 µM (active) | 8.33 µM (active) | 10.5 µM (active) | 9340 nM (active) | 7.42 µM (active) | 8.33 µM (active) | 16.6 µM (active)
COc1cc(O)c2c(c1)C1OC1C[C@H](O)[C@H](O)C(=O)C=CC[C@H](C)OC2=O (some centres undefined) |  | 0.742 µM (active) | 0.132 µM (active) | 0.934 µM (active) | 1480 nM (active) | 1.32 µM (active) | 1.48 µM (active) | 5.9 µM (active)
Cc1ncsc1-c1ccc([C@H](C)NC(=O)[C@@H]2C[C@@H](O)CN2C(=O)[C@@H](NC(=O)COCCCOCCNC(=O)C[C@@H]2N=C(c3ccc(Cl)cc3)c3c(sc(C)c3C)-n3c(C)nnc32)C(C)(C)C)cc1 |  | 0.0093 µM (active) | 0.0047 µM (active) | 0.0295 µM (active) | 83.3 nM (active) | 0.209 µM (active) | 0.186 µM (active) | 3.72 µM (active)
CCc1cc2c(c(OCC(F)(F)F)c(C(=O)NC3CCN(C(=O)CO)CC3)n2C)c(=O)n1CC(=O)c1ccccc1 | 103% (inactive) | inactive | inactive | 16.6 µM (active) | inactive | inactive | inactive | 
Cn1cc(CNCC2CCN(c3ncc(C(=O)NO)cn3)CC2)c2ccccc21 |  | 0.118 µM (active) | 0.0833 µM (active) | 0.118 µM (active) | 105 nM (active) | 0.148 µM (active) | 0.332 µM (active) | 0.148 µM (active)

SMILES | viability [1] | Potency [2] | Potency [3] | Potency [4] | Potency [5] | Potency [6] | Potency [7] | Potency [1]
CCS(=O)(=O)Nc1ccc(Oc2ccc(F)cc2F)c(-c2cn(C)c(=O)c3[nH]ccc23)c1 |  | 0.0118 µM (active) | 0.0083 µM (active) | 0.0742 µM (active) | 132 nM (active) | 0.0742 µM (active) | 0.0833 µM (active) | 0.0525 µM (active)
CN(C)C/C=C/C(=O)Nc1ccc(C(=O)N2CCC[C@@H](Nc3ncc(Cl)c(-c4c[nH]c5ccccc45)n3)C2)cc1 |  | 0.372 µM (active) | 0.235 µM (active) | 0.235 µM (active) | 468 nM (active) | 2.35 µM (active) | 1.66 µM (active) | 5.9 µM (active)
CN(C)CCN1C(=O)c2cccc3cc(NC(N)=O)cc(c23)C1=O |  | 13.2 µM (active) | 2.95 µM (active) | 8.33 µM (active) | 5900 nM (active) | 9.34 µM (active) | 9.34 µM (active) | 18.6 µM (active)
CN1CCCN(C(=O)c2cccc(-c3ccc(/C=C4/C(=O)Nc5ccc(Cl)cc54)o3)c2)CC1 |  | 6.61 µM (active) | 0.662 µM (active) | 2.63 µM (active) | 1320 nM (active) | 2.95 µM (active) | 1.86 µM (active) | 20.9 µM (active)
CN[C@H]1CN(c2ccc3c(=O)c(C(=O)O)cn(-c4nccs4)c3n2)C[C@@H]1OC |  | 1.08 µM (active) | 0.27 µM (active) | 0.679 µM (active) | 855 nM (active) | 1.35 µM (active) | 1.52 µM (active) | 2.41 µM (active)
CC(C)=CCC[C@](C)(O[C@@H]1O[C@H](CO[C@@H]2O[C@H](CO)[C@@H](O)[C@H](O)[C@H]2O)[C@@H](O)[C@H](O)[C@H]1O)[C@H]1CC[C@]2(C)[C@@H]1[C@H](O)C[C@@H]1[C@@]3(C)CC[C@H](O[C@@H]4O[C@H](CO)[C@@H](O)[C@H](O)[C@H]4O[C@@H]4O[C@H](CO)[C@@H](O)[C@H](O)[C@H]4O)C(C)(C)[C@@H]3CC[C@]12C | 121% (inactive) | inactive | inactive | inactive | inactive | inactive | inactive | 
CCC(=C/[C@H](C)C/C=C/C(C)=C/[C@@H](C)C(=O)[C@@H](C)[C@H](O)[C@@H](C)C/C(C)=C/C(=O)O)/C=C/[C@@H]1OC(=O)C=C[C@@H]1C |  | 0.0042 µM (active) | 0.003 µM (active) | 0.0037 µM (active) | 3.3 nM (active) | 0.003 µM (active) | 0.0019 µM (active) | 0.0074 µM (active)
CN1C/C=C/CCOc2cccc(c2)-c2ccnc(n2)Nc2cccc(c2)C1 |  | 0.468 µM (active) | 0.417 µM (active) | 0.417 µM (active) | 148 nM (active) | 0.296 µM (active) | 0.372 µM (active) | 0.118 µM (active)
CNC1CCCN(c2c(F)cc3c(=O)c(C(=O)O)cn(C4CC4)c3c2OC)C1 (centres undefined) | 112% (inactive) | inactive | inactive | inactive | inactive | inactive | inactive | 
Nc1nc(Nc2ccc3c(c2)CC[C@@H](N2CCCC2)CC3)nn1-c1cc2c(nn1)-c1ccccc1CCC2 |  | 18.6 µM (active) | 2.63 µM (active) | 7.42 µM (active) | 18600 nM (active) | 18.6 µM (active) | 20.9 µM (active) | 23.5 µM (active)
CC[C@@]1(O)C[C@H](O[C@H]2C[C@H](N(C)C)[C@H](O[C@H]3C[C@H](O)[C@H](O[C@H]4CCC(=O)[C@H](C)O4)[C@H](C)O3)[C@H](C)O2)c2c(cc3c(c2O)C(=O)c2c(O)cccc2C3=O)[C@@H]1C(=O)OC |  | 3.32 µM (active) | 0.742 µM (active) | 3.32 µM (active) | 2350 nM (active) | 2.95 µM (active) | 3.72 µM (active) | 3.72 µM (active)
CC(C)OC(=O)[C@H](C)N[P@](=O)(OC[C@H]1O[C@@H](n2ccc(=O)[nH]c2=O)[C@](C)(F)[C@@H]1O)Oc1ccccc1 | 107% (inactive) | inactive | inactive | inactive | inactive | inactive | inactive | 
CCc1c(-c2ccccc2C)nc2c(C#N)c[nH]n2c1=O | 112% (inactive) and 125% (inactive) | inactive | inactive | inactive | 1.2 nM (active) and inactive | inactive | inactive | 
C[C@@H](Oc1cc(C(=O)Nc2ccc(C(=O)N3CCN(C)CC3)cc2)nnc1N)c1c(Cl)ccc(F)c1Cl |  | 5.9 µM (active) | 1.66 µM (active) | 1.18 µM (active) | 1180 nM (active) | 0.934 µM (active) | 0.934 µM (active) | 18.6 µM (active)
COC(=O)c1ccc([C@H]2c3[nH]c4ccccc4c3C[C@H](C(=O)OC)N2C(=O)CCl)cc1 |  | 0.105 µM (active) | 0.833 µM (active) | 0.0934 µM (active) | 166 nM (active) | 0.132 µM (active) | 0.105 µM (active) | 0.0934 µM (active)
CC(=O)N[C@H]1CSSC[C@@H](C(N)=O)NC(=O)[C@H](C(C)C)NC(=O)[C@H](C)NC(=O)[C@H](Cc2cnc[nH]2)NC1=O | 113% (inactive) | inactive | inactive | inactive | inactive | inactive | inactive | 
